# Experimental data from PubChem BioAssay (Tox21).
# Records with an inconclusive call do not appear. Unmarked numbers belong to inactive results. The source made the active and inactive calls. Calls come from the whole dose curve.
# Molecular target: Acetylcholinesterase (Homo sapiens) (UniProt P22303)
# Assay: Acetylcholinesterase (AChE) small molecule antagonists: colormetric cell-based qHTS assay (AID 1347395); note: nearly all actives have a fitted effect of over 30% in size
# Details: SH-SY5Y cells AChE activity, colorimetric (Ellman); series mostly up to 115 µM; activity, negative = inhibition: at the top concentration
# Text: National Center for Advancing Translational Sciences [NCATS]
# Division of Preclinical Innovation [DPI]
# U.S. Environmental Protection Agency [EPA]
# National Institutes of Environmental Health Sciences [NIEHS]
# National Toxicology Program [NTP]
# U.S. Food and Drug Administration [FDA]
# Acetylcholinesterase (AChE) is the primary cholinesterase in the body that hydrolyzes a key neurotransmitter, acetylcholine. Inhibition of AChE activity can lead to neurotoxicity. The known inhibitors include organophosphorous pesticides (OP), chemical warfare agents, drugs, and various phytochemicals.
# A homogenous cell-based assay using the Amplite Colormetric acetylcholinesterase assay kit (AAT Bioquest, Sunnyvale, CA) was used to evaluate the chemicals in the Tox21 10K library that inhibit AChE activity. The assay uses 5, 5-dithiobis-(2-nitrobenzoic acid) (DTNB) to quantify the thiocholine produced from the hydrolysis of acetylthiocholine by AChE from the SH-SY5Y cells.
# Tox21 Assay Protocol Summary:
# For the cell-based AChE assay, 2,000 SH-SY5Y cells in 4 uL/well were dispensed into black, clear-bottom 1536-well plates using a Multidrop Combi dispenser (Thermo Scientific, MA). The assay plates were incubated overnight at 37 C to allow cells to attach to the wells, followed by the transfer of 23 nL of compound or DMSO (vehicle control) by a Pintool Station (Wako Automation, CA). The plates were incubated for 30 min at 37 C and 5% CO2, followed by the addition of 4 uL of detection cocktail solution (DTNB, acetylthiocholine) into each well using a Flying Reagent Dispenser (Beckman Coulter, CA) and then 90 min incubation at 37 C.
# % is set by controls: 0 for no effect and ±100 for the full control effect; potency is the fitted concentration of half-maximal effect.
# Chain of Acetylcholinesterase (Homo sapiens) (P22303 whole entry, looked up): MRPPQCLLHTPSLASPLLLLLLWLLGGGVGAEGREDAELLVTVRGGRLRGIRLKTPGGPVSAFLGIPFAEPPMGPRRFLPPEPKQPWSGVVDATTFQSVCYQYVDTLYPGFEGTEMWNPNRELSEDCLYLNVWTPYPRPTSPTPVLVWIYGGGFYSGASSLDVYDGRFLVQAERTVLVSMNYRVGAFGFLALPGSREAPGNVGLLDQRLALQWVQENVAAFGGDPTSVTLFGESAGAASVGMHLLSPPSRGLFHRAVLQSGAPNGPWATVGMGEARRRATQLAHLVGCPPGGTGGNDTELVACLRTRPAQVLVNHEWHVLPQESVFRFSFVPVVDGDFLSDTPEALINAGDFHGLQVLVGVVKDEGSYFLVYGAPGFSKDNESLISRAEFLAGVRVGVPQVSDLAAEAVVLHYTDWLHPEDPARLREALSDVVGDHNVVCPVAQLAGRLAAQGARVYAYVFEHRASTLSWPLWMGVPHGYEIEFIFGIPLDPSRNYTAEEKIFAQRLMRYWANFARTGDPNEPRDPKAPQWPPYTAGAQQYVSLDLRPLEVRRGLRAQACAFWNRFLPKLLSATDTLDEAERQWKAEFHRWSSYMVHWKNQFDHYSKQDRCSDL
Compound,"activity, negative = inhibition",Potency
CCC(C)(C)C1CCC(=O)CC1,2.03%,
CCN(CC)CC,1.62%,
Nc1ccc2c(S(=O)(=O)O)cccc2c1S(=O)(=O)O,0.467% [at 52.9 µM],
c1ccc(CCCc2ccccn2)cc1,-0.55%,
Cc1cccc(C)c1NC(=O)c1ccccc1C(=O)O,1.52% [at 52.9 µM],
Oc1ccc(-c2ccc(O)cc2)cc1,1.15%,
CCCCCCCCCCCCCCCC[N+](C)(C)CCN(Cc1ccc(OC)cc1)c1ncccn1,-2.83% [at 52.9 µM],
Cc1ccc2c(c1)OCC(=O)CO2,,35.6 µM (active)
CCOc1ccccc1O,5.08%,
CC(C)C(=O)O,0%,
CN(C(=O)c1c(O)c2ccccc2n(C)c1=O)c1ccccc1,1.3% [at 52.9 µM],
CSc1ccc2c(c1)C(N1CCN(C)CC1)Cc1ccccc1S2 (stereo not given),-3.96% [at 52.9 µM],
CCCCOC(=O)[C@@H](C)Oc1ccc(Oc2ccc(C(F)(F)F)cn2)cc1,0.244%,
CCCC(c1cc(C(C)(C)C)c(O)cc1C)c1cc(C(C)(C)C)c(O)cc1C,0.307%,
CN(C(=O)C(Cl)Cl)c1ccc(OC(=O)c2ccco2)cc1,-1.78% [at 52.9 µM],
CC1=CCCC(C)(C)C12CCC(C)O2 (stereo not given),2.73%,
CCC1(C)C(=O)N(Cl)C(=O)N1Cl (stereo not given),-1.35%,
O=C(c1ccccc1)C1CCC1,-0.202%,
CCN(CC)c1ccc(C(=C2C=CC(=[N+](CC)CC)C=C2)c2cc(S(=O)(=O)O)ccc2S(=O)(=O)[O-])cc1,5.68% [at 52.9 µM],
c1ccc2cc3c4ccccc4c4ccccc4c3cc2c1,-0.0226%,

Compound,"activity, negative = inhibition",Potency
CN(C)CCOCCO,0.301%,
c1ccc(-c2ccc(C(c3ccccc3)n3ccnc3)cc2)cc1 (stereo not given),-0.74% [at 52.9 µM],
CC(=O)OCC(=O)[C@@]1(O)CC[C@H]2[C@@H]3CCC4=CC(=O)C=C[C@]4(C)[C@@]3(F)[C@@H](O)C[C@@]21C,3.31% [at 52.9 µM],
Cc1oc2c(NC(=O)c3c(Cl)cccc3Cl)cccc2c1C(C)(C)O,-3.06%,
CNC(C)=O,3.45%,
C#CC(O)CCCCC (stereo not given),1.05%,
CC(C)(C)c1cc(CO)cc(C(C)(C)C)c1O,2.91%,
O=C(O)Cc1sc(-c2ccccc2)nc1-c1ccc(Cl)cc1,-1.32% [at 52.9 µM],
Cc1ccccc1N=Nc1ccc(N=Nc2c(O)ccc3ccccc23)c(C)c1,3.77% [at 52.9 µM],
O=C1c2ccccc2C(=O)c2cc(Cl)ccc21,-0.634% [at 10.5 µM],
O=c1cc(CO)occ1O,-0.589% [at 52.9 µM],
Nc1cnn([C@@H]2O[C@H](CO)[C@@H](O)[C@H]2O)c(=O)n1,0.504%,
O=C(O)c1cccc(-c2noc(-c3ccccc3F)n2)c1,-0.322% [at 52.9 µM],
CC[C@@]1(c2ccccc2)NC(=O)N(C)C1=O,2.74% [at 52.9 µM],
Nc1ccc(NC(=O)c2ccc(N)cc2)cc1,2.95%,
O=C(Nc1ccc(Oc2ccc(Cl)cc2)c(Cl)c1)c1cc(I)cc(I)c1O,-1.77% [at 52.9 µM],
Cc1nc(-c2ccc(Cl)cc2)oc1COC(C)(C)C(=O)O,-0.881% [at 52.9 µM],
CCc1ccc(C)nc1,1.08%,
CCCCCCCCCCCCCCCCOS(=O)(=O)O,1.83% [at 52.9 µM],
O=c1[nH][nH]c(=O)c2cc([N+](=O)[O-])ccc12,7.1%,
